In PubChem BioAssay (NCATS) one finds outcome and Potency data, which are given here for eleven compounds.

The structures appear in SMILES notation. Inconclusive results are not listed. Activity calls are given as the source filed them. Unless noted, calls follow the shape of the dose curve; as a rule, active = well fitted curve in the direction sought with a large enough effect; inconclusive = small, poorly fitted or top-dose-only effect, or another doubt; inactive = no such curve, though single readings can be large; an effect the other way counts as inactive or inconclusive.

A short description of assay [1]: qHTS assay for measurement of the activity of small molecule inhibitors on Zika virus induced Caspase-3 activity in human astrocytoma cells (AID 1224859). A digest of the protocol:
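Percent inhibition of virus-induced caspase-3/7 signal is calculated against uninfected and ZIKV-infected control cells. Cells are SNB-19, infected at 2 FFU/cell for 6 h after 1 h compound exposure.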

Assay [2] in a line: qHTS assay to identify small molecule inhibitors of chordoma cells - UCH-1 (AID 1259355). Also: nearly all actives have a fitted effect of over 55% in size. Also: potency is read from the fitted curve at half-maximal effect; series mostly up to about 46 µM. A digest of the protocol: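 800 cells/well, overnight attach; compounds pinned at 15 concs, then auranofin/camptothecin/doxorubicin/rubitecan/topotecan combo added; 48hr 37 C, 5% CO2; CellTiter-Glo, 30min RT, luminescence.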
(Quantitative high-throughput screening tests each substance at several concentrations.)

The nature of assay [3]: qHTS assay to identify small molecule inhibitors of chordoma cells - UCH-2 (AID 1259356). Also: potency is read from the fitted curve at half-maximal effect.
Assay [4] can be described thus: NS1 protein of Zika virus - qHTS assay to identify small molecule inhibitors in human HEK 293 cells (AID 1347053). Also: series mostly up to about 46 µM; nearly all actives have a fitted effect of over 55% in size. A digest of the protocol:
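Read-out is a two-antibody TR-FRET for ZIKV NS1, normalized between uninfected cells and infected cells. Compound added 1 h before MR766 infection at MOI 0.5; human HEK 293 cells incubated 24 h, 37 C.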

The nature of assay [5]: qHTS of pediatric cancer cell lines to identify multiple opportunities for drug repurposing: Primary screen for TC32 cells (AID 1347089). Also: nearly all actives have a fitted effect of over 60% in size. Also: potency is read from the fitted curve at half-maximal effect. A digest of the protocol:
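Luminescent CellTiter-Glo read-out of metabolically active TC32 cells after 48 h compound exposure. Primary: MIPE 11-point, 0.78 nM–46 µM; NPC 8-point, 0.59 nM–46 µM. Confirmatory: 11-point dilutions.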

Assay [6] in a line: qHTS of pediatric cancer cell lines to identify multiple opportunities for drug repurposing: Primary screen for DAOY cells (AID 1347090). Also: nearly all actives have a fitted effect of over 55% in size. Also: potency is read from the fitted curve at half-maximal effect. A digest of the protocol: (§1)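 Cell viability, CellTiter-Glo luminescence; 500-1,000 cells/well, 8- or 11-point titration, 48 h compound exposure at 37 degrees C, 5% CO2. Controls: DMSO neutral, bortezomib 2.3 µM final as positive.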
Assay [7] can be described thus: qHTS of pediatric cancer cell lines to identify multiple opportunities for drug repurposing: Primary screen for SJ-GBM2 cells (AID 1347091). A digest of the protocol:
as §1

Assay [8] in a line: qHTS of pediatric cancer cell lines to identify multiple opportunities for drug repurposing: Primary screen for A673 cells (AID 1347092). Also: nearly all actives have a fitted effect of over 45% in size. Also: potency is read from the fitted curve at half-maximal effect. A digest of the protocol:
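A673 cells (500-1,000 cells/well in growth media) were pre-incubated 5 h at 37 degrees C, then exposed to compounds for 48 h. Viability was read as CellTiter-Glo luminescence; concentration-response curves came directly from the primary screen.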

The nature of assay [9]: qHTS of pediatric cancer cell lines to identify multiple opportunities for drug repurposing: Primary screen for SK-N-MC cells (AID 1347093). Also: potency is read from the fitted curve at half-maximal effect. A digest of the protocol: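 Metabolically active cells were quantified by ATP-dependent luminescence (CellTiter-Glo, 15 min at room temperature) following 48 h treatment. Cells had been plated at 500-1,000 per well and settled for 5 h beforehand.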

Assay [10] is described as follows: qHTS of pediatric cancer cell lines to identify multiple opportunities for drug repurposing: Primary screen for BT-37 cells (AID 1347094). Also: potency is read from the fitted curve at half-maximal effect. A digest of the protocol:
(§2)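 Phenotypic viability qHTS, 48 h compound exposure, CellTiter-Glo luminescence read-out; multi-concentration dosing so that potency and efficacy derive directly from the primary screen's curves.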

Assay [11] in a line: qHTS of pediatric cancer cell lines to identify multiple opportunities for drug repurposing: Primary screen for NB-EBc1 cells (AID 1347095). Also: potency is read from the fitted curve at half-maximal effect. A digest of the protocol:
as §2

Assay [12] can be described thus: Natriuretic polypeptide receptor (hNpr1) antagonism - Pilot counterscreen GloSensor control cell line (AID 1347045; calls by dose curve; also: series mostly up to about 38 µM). A digest of the protocol:
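Control counterscreen: luciferase cGMP-biosensor HEK293 cells (no Npr1) received compound for 30 min at room temperature after GloSensor substrate loading. Luminescence was measured before and 20 min after soluble guanylyl cyclase activation by 50 uM nitroprusside.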

The target in assay [13] is Atrial natriuretic peptide receptor 1 (Homo sapiens) (UniProt P16066). Description: Natriuretic polypeptide receptor (hNpr1) antagonism - Pilot screen (AID 1347049; calls by dose curve;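 also: HEK293 cells with hNpr1 and GloSensor cGMP luciferase stimulated by 0.1 nM hNppA; agonist-evoked cGMP luminescence read 20 min after hNppA addition; series mostly up to about 58 µM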). A digest of the protocol: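 Receptor antagonism read as cGMP-dependent luminescence in hNpr1/pGS-40F HEK293 cells: pre-read after 30 min compound exposure, post-read 20 min after hNppA agonist at 0.1 nM final, all at room temperature, protected from light; A-71915 titration as control.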

For assay [14], the target named is Atrial natriuretic peptide receptor 2 (Homo sapiens) (UniProt P20594). As to the kind of experiment: Natriuretic polypeptide receptor (hNpr2) antagonism - Pilot subtype selectivity assay (AID 1347050; calls by dose curve). A digest of the protocol:
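Antagonist mode: compounds (LOPAC1280, seven 1:5 dilutions) added 30 min before 1 nM hNppC stimulation of hNpr2-HEK293 cGMP-sensor cells; luminescence read before and 20 min after agonist at ambient temperature.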

Assay [15] has as its target T1, Tyrosine-protein phosphatase non-receptor type substrate 1 (Homo sapiens) + Leukocyte surface antigen CD47 (Homo sapiens) (UniProt P78324+Q08722). Description: CD47-SIRPalpha protein protein interaction - LANCE assay qHTS validation (AID 1347057; active = well fitted curve in the direction sought with a large enough effect in the signal ratio, with a control signal flat, not every such curve was filed as active; the % refers to the signal ratio; also: series mostly up to about 38 µM). A digest of the protocol:
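Inhibition of soluble CD47/SIRPalpha ectodomain association by titrated compounds, measured as 665/615 nm time-resolved FRET ratio after sequential 30 min room-temperature incubations.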
On the technique in general: In TR-FRET formats the signal depends on donor and acceptor labels being close together.

The target in assay [16] is T1, Tyrosine-protein phosphatase non-receptor type substrate 1 (Homo sapiens) + Leukocyte surface antigen CD47 (Homo sapiens). As to the kind of experiment: CD47-SIRPalpha protein protein interaction - HTRF assay qHTS validation (AID 1347058; active = well fitted curve in the direction sought with a large enough effect in the signal ratio, not every such curve was filed as active; the % refers to the signal ratio; also: series mostly up to about 38 µM). A digest of the protocol: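 Soluble extracellular domains (6His-CD47, Avi-tag-biotinylated SIRPalpha) in PBS pH 7.4 with 0.05% IGEPAL CA-630. Compounds were preincubated 30 min at RT with CD47 and anti-His-Eu, then SIRPalpha and SAV-XL665 were added. TR-FRET 665/615 ratio.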

The target is the same in assay [17]. As to the kind of experiment: CD47-SIRPalpha protein protein interaction - Alpha assay qHTS validation (AID 1347059).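 Also: bead proximity luminescence from CD47 binding SIRPalpha after compound preincubation with SIRPalpha.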 A digest of the protocol:
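AlphaScreen signal between CD47-His (12.5 nM) and biotin-SIRPalpha (25 nM) soluble extracellular domains, bead-captured via Ni-NTA and streptavidin. Compounds, in 7-point titrations, met SIRPalpha 30 min before CD47; PBS pH 7.4 with 0.05% IGEPAL.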

The target in assay [18] is Parathyroid hormone/parathyroid hormone-related peptide receptor (Homo sapiens) (UniProt Q03431). Description: qHTS for PTHR1 Agonists: Optimization Screen against the NCGC LOPAC library (AID 1347079).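 Also: GloSensor cAMP luminescence in HEK-293 GP2 cells expressing human PTHR1 with IBMX.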 A digest of the protocol: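 HEK-293 GP2 cells, PTHR1 + GloSensor cAMP; 3000 cells/well, o/n. Luciferin + IBMX 0.5mM each (stock), 1 hr 37C. Cpd titration, 1 hr 37C. Lum after 15 min RT. Ctrl M-PTH(1-15) top 10uM.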
Sequence of Parathyroid hormone/parathyroid hormone-related peptide receptor (Homo sapiens) (Q03431 whole entry, looked up): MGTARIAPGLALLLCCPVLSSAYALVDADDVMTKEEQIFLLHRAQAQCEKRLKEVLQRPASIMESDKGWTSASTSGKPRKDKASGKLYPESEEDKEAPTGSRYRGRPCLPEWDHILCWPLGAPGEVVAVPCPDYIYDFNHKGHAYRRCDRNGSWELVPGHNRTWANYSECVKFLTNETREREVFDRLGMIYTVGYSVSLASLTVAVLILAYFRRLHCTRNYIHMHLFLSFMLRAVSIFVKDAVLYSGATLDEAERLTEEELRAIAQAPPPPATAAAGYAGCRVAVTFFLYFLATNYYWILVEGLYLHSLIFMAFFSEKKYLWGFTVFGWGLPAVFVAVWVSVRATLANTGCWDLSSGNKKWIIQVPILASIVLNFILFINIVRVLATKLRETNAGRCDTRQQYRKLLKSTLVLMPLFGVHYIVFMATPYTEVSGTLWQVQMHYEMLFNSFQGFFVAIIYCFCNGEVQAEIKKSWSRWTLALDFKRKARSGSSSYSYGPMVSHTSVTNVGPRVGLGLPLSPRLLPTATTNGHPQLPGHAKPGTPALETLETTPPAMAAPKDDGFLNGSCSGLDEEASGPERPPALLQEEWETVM

T1 sequence (P78324 whole entry, looked up, the tested form may be a part): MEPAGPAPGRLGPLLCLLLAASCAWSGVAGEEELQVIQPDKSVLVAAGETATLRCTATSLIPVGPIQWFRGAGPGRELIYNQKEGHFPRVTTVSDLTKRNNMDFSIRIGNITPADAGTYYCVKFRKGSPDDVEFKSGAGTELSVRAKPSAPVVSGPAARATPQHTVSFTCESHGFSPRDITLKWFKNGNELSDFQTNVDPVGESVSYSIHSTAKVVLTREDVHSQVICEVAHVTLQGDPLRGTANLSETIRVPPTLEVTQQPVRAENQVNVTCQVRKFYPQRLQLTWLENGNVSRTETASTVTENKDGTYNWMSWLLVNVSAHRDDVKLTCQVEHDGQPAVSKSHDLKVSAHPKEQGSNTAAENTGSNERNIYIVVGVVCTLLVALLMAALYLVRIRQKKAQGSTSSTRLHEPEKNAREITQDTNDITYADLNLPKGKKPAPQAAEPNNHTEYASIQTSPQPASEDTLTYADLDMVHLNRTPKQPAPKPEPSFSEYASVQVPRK
T1 sequence (Q08722 whole entry, looked up, the tested form may be a part): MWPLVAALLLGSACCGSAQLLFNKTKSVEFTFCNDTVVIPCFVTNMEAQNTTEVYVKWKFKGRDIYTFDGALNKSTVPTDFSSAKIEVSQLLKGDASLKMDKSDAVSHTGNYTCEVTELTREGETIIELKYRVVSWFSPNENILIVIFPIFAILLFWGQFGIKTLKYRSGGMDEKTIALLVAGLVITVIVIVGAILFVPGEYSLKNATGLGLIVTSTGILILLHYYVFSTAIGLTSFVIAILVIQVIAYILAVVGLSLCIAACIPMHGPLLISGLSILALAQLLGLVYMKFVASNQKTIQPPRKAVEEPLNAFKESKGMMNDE
Sequence of Atrial natriuretic peptide receptor 1 (Homo sapiens) (P16066 whole entry, looked up): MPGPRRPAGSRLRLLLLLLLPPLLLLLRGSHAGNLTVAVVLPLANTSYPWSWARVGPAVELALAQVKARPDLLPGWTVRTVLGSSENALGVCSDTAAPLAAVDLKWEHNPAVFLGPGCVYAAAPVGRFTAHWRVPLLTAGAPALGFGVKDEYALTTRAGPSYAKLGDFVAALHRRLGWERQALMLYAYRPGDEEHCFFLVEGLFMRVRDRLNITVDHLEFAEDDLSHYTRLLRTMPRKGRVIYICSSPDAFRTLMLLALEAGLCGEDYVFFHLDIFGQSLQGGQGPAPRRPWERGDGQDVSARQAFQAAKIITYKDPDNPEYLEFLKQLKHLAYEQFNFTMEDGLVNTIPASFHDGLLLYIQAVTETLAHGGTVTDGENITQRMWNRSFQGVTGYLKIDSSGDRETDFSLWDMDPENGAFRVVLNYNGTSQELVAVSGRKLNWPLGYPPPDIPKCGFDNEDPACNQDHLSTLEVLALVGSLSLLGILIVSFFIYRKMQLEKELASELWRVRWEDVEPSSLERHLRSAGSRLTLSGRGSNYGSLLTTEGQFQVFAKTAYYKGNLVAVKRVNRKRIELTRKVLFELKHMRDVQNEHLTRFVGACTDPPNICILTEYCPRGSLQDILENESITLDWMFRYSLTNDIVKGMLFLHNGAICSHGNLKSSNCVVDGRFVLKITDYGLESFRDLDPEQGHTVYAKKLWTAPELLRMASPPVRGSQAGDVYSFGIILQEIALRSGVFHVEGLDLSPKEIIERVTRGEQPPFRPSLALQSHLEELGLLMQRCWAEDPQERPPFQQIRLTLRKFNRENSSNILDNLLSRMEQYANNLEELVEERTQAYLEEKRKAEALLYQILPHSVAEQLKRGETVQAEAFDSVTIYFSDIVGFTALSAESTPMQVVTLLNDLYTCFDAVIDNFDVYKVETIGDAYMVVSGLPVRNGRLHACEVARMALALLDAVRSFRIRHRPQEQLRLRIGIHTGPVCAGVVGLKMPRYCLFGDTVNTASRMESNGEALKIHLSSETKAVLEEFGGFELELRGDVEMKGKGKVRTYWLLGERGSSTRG
Sequence of Atrial natriuretic peptide receptor 2 (Homo sapiens) (P20594 whole entry, looked up): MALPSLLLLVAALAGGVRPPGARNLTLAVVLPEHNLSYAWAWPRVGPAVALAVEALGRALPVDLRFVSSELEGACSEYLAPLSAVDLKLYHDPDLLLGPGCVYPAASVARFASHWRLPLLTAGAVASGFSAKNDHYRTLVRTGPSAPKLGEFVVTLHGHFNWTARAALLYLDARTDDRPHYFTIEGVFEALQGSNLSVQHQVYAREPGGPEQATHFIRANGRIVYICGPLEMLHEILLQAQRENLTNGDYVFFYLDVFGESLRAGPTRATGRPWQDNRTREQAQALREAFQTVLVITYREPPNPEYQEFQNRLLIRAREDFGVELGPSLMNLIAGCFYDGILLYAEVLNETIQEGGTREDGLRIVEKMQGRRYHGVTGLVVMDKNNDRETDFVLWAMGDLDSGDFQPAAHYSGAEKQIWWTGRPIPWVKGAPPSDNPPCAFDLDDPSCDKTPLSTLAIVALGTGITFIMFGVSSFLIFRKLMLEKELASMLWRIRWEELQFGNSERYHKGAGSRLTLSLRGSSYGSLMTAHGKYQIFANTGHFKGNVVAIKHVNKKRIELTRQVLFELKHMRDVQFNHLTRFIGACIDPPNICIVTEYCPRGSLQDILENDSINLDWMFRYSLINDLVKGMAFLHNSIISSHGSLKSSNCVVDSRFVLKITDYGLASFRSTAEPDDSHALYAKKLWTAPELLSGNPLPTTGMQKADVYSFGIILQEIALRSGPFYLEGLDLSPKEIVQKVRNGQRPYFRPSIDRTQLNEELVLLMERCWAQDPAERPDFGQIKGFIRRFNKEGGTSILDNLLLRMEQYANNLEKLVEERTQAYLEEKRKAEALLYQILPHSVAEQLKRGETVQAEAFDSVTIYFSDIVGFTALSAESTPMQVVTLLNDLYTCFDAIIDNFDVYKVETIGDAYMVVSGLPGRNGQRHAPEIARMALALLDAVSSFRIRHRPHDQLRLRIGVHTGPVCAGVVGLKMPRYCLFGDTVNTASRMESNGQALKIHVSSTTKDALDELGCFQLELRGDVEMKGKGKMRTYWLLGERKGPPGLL

On to `COC(=O)C(c1ccccc1Cl)N1CCc2sccc2C1` (stereo not given), for which the compound was classed as inactive in [1]. Moreover, the Potency result in assay [2], in assay [3], in assay [4], in [5], in [6] and in assay [7] was “inactive” in each case. For the same compound, the Potency entry in assay [8], in assay [9], in assay [10] and in assay [11] was “inactive” in each case.
Take `OCc1ccccn1`: in assay [1], the outcome was inactive. The Potency entry in assay [2], in assay [3], in [4], in assay [5], in assay [6] and in assay [7] was “inactive” each time. The Potency entry in [8], in assay [9], in assay [10] and in assay [11] was “inactive” each time.
`CCOC(=O)[C@H](CCc1ccccc1)N[C@@H](C)C(=O)N1[C@H](C(=O)O)C[C@H]2CCCC[C@@H]21`: the result in assay [1], in assay [12], in [13], in assay [14], in assay [15] and in [16] was inactive. For the same compound, the result in assay [17] and in assay [18] was inactive. In addition, the Potency entry in [2], in assay [3] and in [4] was “inactive” in each case.
In the case of `CCN(CC)CCOc1ccccc1C(=O)CCc1ccccc1`, the call in assay [1] was inactive. Also, the Potency entry in [2], in [3], in assay [4], in assay [5], in assay [6] and in [7] was “inactive” in each case. In addition, the Potency result in [8], in [9], in assay [10] and in [11] was “inactive” in each case.
`O=C(Oc1cccc2cccnc12)c1ccccc1`: the compound was classed as inactive in [1]. For the same compound, the Potency entry in assay [2], in assay [3], in assay [7] and in assay [10] was “inactive” throughout. Also, the Potency in assay [5] is 1.67 µM (active); in assay [8], 0.001 µM (active); in assay [9] it was 9.44 µM (active).
Turning to `CC(C)=CCOc1ccc(/C=C/C(=O)c2ccc(OCC=C(C)C)cc2OCC(=O)O)cc1`, the outcome in assay [1] was inactive. Also, the Potency result in [2], in assay [3], in assay [4], in assay [5] and in [10] was “inactive” each time. For the same compound, the Potency in assay [9] was 21.1 µM (active).
`N#C/C(=C1\SCC(c2ccccc2Cl)S1)n1ccnc1` (stereo not given): the outcome in assay [1] was inactive. For the same compound, the Potency entry in assay [2], in [3], in assay [4], in assay [5], in [6] and in assay [7] was “inactive” throughout. The Potency result in [9], in assay [10] and in assay [11] was “inactive” each time.
Turning to `NC(N)=NN=C(/C=C/c1ccc([N+](=O)[O-])o1)/C=C/c1ccc([N+](=O)[O-])o1`, the result in assay [1] was inactive. Besides, the Potency in [2] is 10 µM (active); in assay [3], 16.4 µM (active); in assay [5], 6.64 µM (active); in assay [6] it was 10.6 µM (active); in assay [8], 1.06 µM (active); in [11], 5.31 µM (active).
With `CC(C)n1c(/C=C/[C@@H](O)C[C@@H](O)CC(=O)O)c(-c2ccc(F)cc2)c2ccccc21`, the result in [1] was inactive. The Potency result in assay [2], in assay [3] and in assay [4] was “inactive” each time. Further, the Potency in [5] was 16.7 µM (active); in assay [6] it was 1.33 µM (active); in [8] it was 5.31 µM (active); in assay [9] it was 15 µM (active); in assay [10], 15.5 µM (active).
`O=C(Nc1ccccc1)OCC(CN1CCCCC1)OC(=O)Nc1ccccc1` (stereo not given): the result in [1] was inactive. Also, the Potency result in assay [2], in assay [3], in assay [4], in assay [5], in assay [6] and in assay [11] was “inactive” in each case.
Take `CCCCNc1ccc(C(=O)OCCOCCOCCOCCOCCOCCOCCOCCOCCOC)cc1`: the compound was called inactive in assay [1]. Further, the Potency entry in [2], in assay [3], in assay [4], in assay [5], in assay [6] and in assay [7] was “inactive” throughout. Moreover, the Potency entry in assay [11] is “inactive”.
